High-throughput results deposited in PubChem by National Center for Advancing Translational Sciences (NCATS).
Tau FP inhib = tau fibrillization inhibition (FP); 280,000 tested, 0.39% active; Potency, µM (doses to about 57.7 µM), without a hit: at the top dose activity, negative = inhibition, hits mostly inhibitors; AID 1468; K18 P301L tau heparin fibrillization, Alexa594 FP, 6 h; further: nearly all actives have a fitted effect of over 55% in size
Target sequence (P10636 561-689 P618L limits assumed): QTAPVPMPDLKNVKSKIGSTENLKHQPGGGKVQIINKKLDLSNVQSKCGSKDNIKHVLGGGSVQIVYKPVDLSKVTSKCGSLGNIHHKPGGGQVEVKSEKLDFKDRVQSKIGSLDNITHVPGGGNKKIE
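Recombinant K18 P301L […], labeled with Alexa 594 at 0.24 uM over 15 uM unlabeled; heparin inducer 20 uM final; 37 C, 6 hr; FP endpoint.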
Tau ThT inhib = inhibitors of human tau fibril formation, thioflavin T binding | P10636 | recombinant tau K18 P301L, heparin-induced fibrillization, ThT fluorescence | Potency, µM (doses to about 57.4 µM), without a hit: at the top dose activity, negative = inhibition, usual class: inhibitors | 270,000 tested, 2.1% active | AID 1460; further: nearly all actives have a fitted effect of over 55% in size
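Aggregation was driven by heparin (20 uM final) acting on recombinant tau […] bearing P301L in 100 mM sodium acetate pH 7; fibrils were detected with Thioflavin T.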
KinaseGlo FLuc = counter-screen: inhibitors of Kinase-Glo firefly luciferase; Potency, µM (top dose mostly 38.3 µM), inactives show at the top dose activity change, negative = inhibition, hits mostly inhibitors; Q27757; Kinase-Glo luciferase, ATP luminescence, 8 min; AID 1379; 200,000 tested, 0.28% active; further: nearly all actives have a fitted effect of over 60% in size
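Inhibition of Kinase-Glo luciferase light generation was assessed at 10 uM ATP in pH 7.2 imidazole buffer, with luminescence measured after eight minutes at ambient temperature.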
NPSR antagonist = antagonists of human neuropeptide S receptor cAMP signaling; Q6W5P4; CHO-NPSR cells, cAMP TR-FRET, antagonist mode; Potency, µM (titrated, usually from 38.3 µM), for inactives: at the highest dose activity change, negative = inhibition, hits mostly inhibitors; 220,000 tested, 1% active; AID 1461; further: nearly all actives have a fitted effect of over 50% in size
Target sequence (Q6W5P4 whole entry, looked up): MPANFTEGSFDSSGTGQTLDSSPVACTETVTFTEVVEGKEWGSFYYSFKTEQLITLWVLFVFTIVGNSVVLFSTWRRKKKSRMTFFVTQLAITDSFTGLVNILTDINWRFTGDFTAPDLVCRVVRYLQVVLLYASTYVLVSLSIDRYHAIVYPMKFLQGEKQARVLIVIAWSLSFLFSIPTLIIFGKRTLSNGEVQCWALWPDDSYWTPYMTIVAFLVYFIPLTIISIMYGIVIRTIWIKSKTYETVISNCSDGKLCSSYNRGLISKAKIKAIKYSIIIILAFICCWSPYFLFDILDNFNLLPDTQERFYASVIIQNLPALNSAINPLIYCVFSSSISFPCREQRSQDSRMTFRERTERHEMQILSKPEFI
Tau fluor counter = counter-screen for tau fibril formation inhibitors; Potency, µM (top dose mostly 57.7 µM), for inactives: at the highest dose activity change, negative = decrease; 280,000 tested, 0.93% active; tau K18 P301L Alexa594 fluorescence, heparin fibrillization; further: nearly all actives have a fitted effect of over 55% in size
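Human tau K18 P301L (15 uM unlabeled, 0.24 uM Alexa 594-labeled) in 100 mM sodium acetate pH 7 with 20 uM heparin, 6 hr at 37 C. ThT 30 uM added, 1 hr ambient; Alexa 594 FP and total fluorescence read at 555/632 nm.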
Numbers without * were called inactive; [ ] = another dose, or the depositor's remark. Compounds with a hit are over-represented: about 3.3% of the library has one in this group of screens. The call rests on the fitted dose curve; in most records, active means well fitted curve in the direction sought with a large enough effect; inconclusive means small, poorly fitted or top-dose-only effect, or another doubt; inactive means no such curve, though single readings can be large; an effect the other way counts as inactive or inconclusive. On the % scale 0 is the no-effect control and ±100 the full control effect; potency means the concentration at half of the fitted maximal effect.

COC(=O)c1c(Cl)c2n3ccccc3c(C)c(-c3ccccc3)c-2c1C(=O)OC was read as Tau FP inhib inconclusive, Tau ThT inhib 7.9µM*, KinaseGlo FLuc -10%, NPSR antagonist 6% and Tau fluor counter inconclusive.
O=C(CNc1cccc2ccccc12)N/N=C/C=C/c1ccco1 was read as Tau FP inhib 10%, Tau ThT inhib inconclusive, KinaseGlo FLuc -5%, NPSR antagonist -16% and Tau fluor counter 16µM*[quencher].
Screening CCCCn1c(=O)n(-c2ccc(Br)cc2F)c(=O)c2c3c(sc21)CN(C(C)=O)CC3 returned Tau FP inhib inconclusive, Tau ThT inhib -14% and Tau fluor counter -2%.
Cc1ccccc1/C=N/NC(=O)c1sccc1C was read as Tau FP inhib -3%, Tau ThT inhib -8%, KinaseGlo FLuc 13µM*, NPSR antagonist 3% and Tau fluor counter -7%.
`O=C1C(c2cc(=O)c3ccccc3[nH]2)=C(O)c2ccccc21` gave Tau FP inhib 10%, Tau ThT inhib 4.5µM*, KinaseGlo FLuc -19%, NPSR antagonist -22% and Tau fluor counter -10%.
Screening Oc1cccc(NC(=S)N=Nc2c(O)[nH]c3ccccc23)c1 returned Tau FP inhib 4%, Tau ThT inhib 10µM*, NPSR antagonist -24% and Tau fluor counter inconclusive.
Screening CCOC(=O)C1=C(c2ccccc2)N=c2s/c(=C\c3ccc(O)cc3)c(=O)n2C1c1cccs1 (stereo unspecified) returned Tau FP inhib 32µM*, Tau ThT inhib inconclusive, KinaseGlo FLuc -4%, NPSR antagonist 10µM* and Tau fluor counter 8.9µM*[quencher].
`Cc1ccsc1C(=O)N/N=C/c1ccc2c(c1)OCO2` gave Tau FP inhib -4%, Tau ThT inhib -17%, KinaseGlo FLuc 2µM*, NPSR antagonist 7% and Tau fluor counter -3%.
Screening COc1ccc(C2C(C(=O)Nc3ccccc3)=C(C)Nc3nc(-c4ccccc4Cl)nn32)cc1OC (stereo unspecified) returned Tau FP inhib -8%, Tau ThT inhib 0% and Tau fluor counter -18%.
For Cc1ccc(S(=O)(=O)N2C(=O)/C(=C3\SC(=S)NC3=O)c3ccccc32)cc1 the results were Tau FP inhib 6%, Tau ThT inhib inconclusive, NPSR antagonist 9% and Tau fluor counter inconclusive.
For CC(=O)Nc1ccc(Nc2nc(C)c([N+](=O)[O-])c(N(C)c3ccccc3)n2)cc1 the results were Tau FP inhib inconclusive, Tau ThT inhib 16µM*, NPSR antagonist -35% and Tau fluor counter 18µM*[quencher].
For CCOC(=O)c1sc(=NC(=O)c2ccc(S(=O)(=O)N3CC(C)OC(C)C3)cc2)n(C)c1C (stereo unspecified) the results were Tau FP inhib 6%, Tau ThT inhib -10%, NPSR antagonist 10µM* and Tau fluor counter -13%.
Screening CCOCc1cc(CN2CCN(c3cccc(Cl)c3)CC2)c(O)c2ncccc12 returned Tau FP inhib 1%, Tau ThT inhib -18% and Tau fluor counter -17%.
Screening Cc1cc(/C=C2\SC(=S)NC2=O)c(C)n1C1CC1 returned Tau FP inhib 5%, Tau ThT inhib 13µM*, KinaseGlo FLuc -1%, NPSR antagonist -23%[46.1 µM] and Tau fluor counter -28%.
Screening Nc1ccc(N=Nc2ccccc2)c(N)n1 returned Tau FP inhib inconclusive, Tau ThT inhib 13µM*, KinaseGlo FLuc 0%, NPSR antagonist 28% and Tau fluor counter inconclusive.
`CNS(=O)(=O)c1cn(CC(=O)Nc2cccc(OC)c2)cc1S(=O)(=O)NC` gave Tau FP inhib 1%, Tau ThT inhib 4% and Tau fluor counter 5%.
Screening CCOC(=O)c1cc(C#N)c(SCC(=O)OC)[nH]c1=O returned Tau FP inhib -3%, Tau ThT inhib inconclusive, NPSR antagonist inconclusive and Tau fluor counter -11%.
`CCCCn1c(NC(=O)c2ccccc2Cl)c(C#N)c2nc3ccccc3nc21` gave Tau FP inhib -11%, Tau ThT inhib inconclusive, KinaseGlo FLuc -5%, NPSR antagonist 10µM* and Tau fluor counter -20%.
For O=C(N/N=C/c1cccc([N+](=O)[O-])c1)c1nc2ccccc2c(=O)[nH]1 the results were Tau FP inhib 7%, Tau ThT inhib -2%, NPSR antagonist -21% and Tau fluor counter 1%.
For N#C/C(=C\Nc1ccc2c(c1)OCCO2)c1nc(-c2ccccc2)cs1 the results were Tau FP inhib 2%, Tau ThT inhib 0%, KinaseGlo FLuc 2%, NPSR antagonist -43% and Tau fluor counter -23%.
For CCCCn1cc(S(=O)(=O)c2cccc(C)c2)c(=O)c2cc(F)c(N3CCOCC3)cc21 the results were Tau FP inhib 1%, Tau ThT inhib 0% and Tau fluor counter 1%.
Cc1ccc(/C=N/Nc2nc3ccccc3[nH]2)s1 was read as Tau FP inhib inconclusive, Tau ThT inhib 7.9µM*, KinaseGlo FLuc -11%, NPSR antagonist -50% and Tau fluor counter inconclusive.
Screening COc1ccc(N2C(=O)C3CC(C)=C(C)CC3C2=O)c(OC)c1 (stereo unspecified) returned Tau FP inhib -10%, Tau ThT inhib -6%, KinaseGlo FLuc 3%, NPSR antagonist -11%[46.1 µM] and Tau fluor counter -13%.
`O=C(O)c1cc(-c2ccc(/C=N/Nc3ccc([N+](=O)[O-])cn3)o2)ccc1Cl` gave Tau FP inhib -5%, Tau ThT inhib 1.3µM*, KinaseGlo FLuc -1%, NPSR antagonist -26% and Tau fluor counter inconclusive.
`COc1cccc(Nc2nc3ccc(OC)cc3s2)c1` gave Tau FP inhib 7%, Tau ThT inhib 13µM*, KinaseGlo FLuc -3%, NPSR antagonist -22% and Tau fluor counter 13µM*[quencher].
For Cn1c(=O)c2c(nc(NN=C3CCCCC3)n2C)n(C)c1=O the results were Tau FP inhib inconclusive, Tau ThT inhib inconclusive, KinaseGlo FLuc 11µM*, NPSR antagonist -8% and Tau fluor counter inconclusive.
For COc1ccc(-c2[nH]ncc2-c2ccc(Cl)cc2)c(O)c1 the results were Tau FP inhib 6%, Tau ThT inhib -5%, KinaseGlo FLuc 1%, NPSR antagonist inconclusive and Tau fluor counter inconclusive.
`Cc1nn(CCCC(=O)Nc2cc(Oc3ccccc3)cc([N+](=O)[O-])c2)c(C)c1[N+](=O)[O-]` gave Tau FP inhib 7%, Tau ThT inhib -3%, NPSR antagonist -20%[46.1 µM] and Tau fluor counter 10µM*[quencher].
CCOc1ccccc1N1CSC2=C(C#N)C(c3c(OC)ccc4ccccc34)CC(=O)N2C1 (stereo unspecified) was read as Tau FP inhib 10µM*, Tau ThT inhib 4µM*, KinaseGlo FLuc 1%, NPSR antagonist -11%[46.1 µM] and Tau fluor counter inconclusive.
For O=C(O)c1ccc2nc(-c3ccccc3)c(-c3ccccc3)nc2c1 the results were Tau FP inhib -1%, Tau ThT inhib -2%, KinaseGlo FLuc -3%, NPSR antagonist -11% and Tau fluor counter 0%.
For CC1=NNC(=O)/C1=C\c1cn(-c2ccccc2)nc1-c1cccs1 the results were Tau FP inhib 9%, Tau ThT inhib inconclusive, KinaseGlo FLuc 2%, NPSR antagonist 10µM* and Tau fluor counter -10%.
